Nine compounds from PubChem BioAssay (NCI) can be followed below.

Each structure is given as a SMILES string. About 83,000 compounds went through this panel and 20% of them were active in at least one assay; those are over-represented in the sample as a whole.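 Testing used 96-well plates and a 48-hour single-concentration exposure. Example: -40 means 40% of the starting cells died.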 A number with no mark means an inactive call. Calls of active or inactive are those of the source. Rule for the calls: active = growth percent below 10; inactive = the rest.

Test systems include HCT-15 colon; HT29 colon; SNB-75 CNS; U251 CNS; PC-3 prostate; SK-MEL-5 melanoma; UACC-62 melanoma; LOX IMVI melanoma; SK-MEL-28 melanoma; SK-MEL-2 melanoma; EKVX NSCLC; UO-31 renal; TK-10 renal; ACHN renal; CAKI-1 renal; CCRF-CEM leukemia; MOLT-4 leukemia; SN12C renal; A498 renal; SNB-19 CNS.
What all share (test): NCI-60 one-dose screen, 48 h (100 = growth as untreated, 0 = no growth, -100 = all killed)
Holding throughout (settings): 10 µM unless noted

Take `Cn1/c(=N/NC(N)=S)ccc2ccccc21`: the growth with HCT-15 colon was 82.3%; in the experiment with HT29 colon, 57.9%; in the experiment with SNB-75 CNS it was 101%; in the experiment with U251 CNS, 97.5%; in the experiment on PC-3 prostate, 76.7%; with SK-MEL-5 melanoma it was 102%. Moreover, the growth in the experiment with UACC-62 melanoma is 102%; with LOX IMVI melanoma, 102%; in the experiment with SK-MEL-28 melanoma, 117%; in the experiment on SK-MEL-2 melanoma it was 117%; with EKVX NSCLC, 78.1%; with UO-31 renal, 62.7%. Further, the growth is 113% in the experiment on TK-10 renal; 95.2% in the experiment with ACHN renal; 95.7% with CAKI-1 renal; 63.9% in the experiment with CCRF-CEM leukemia; 48.5% in the experiment on MOLT-4 leukemia.

For `COc1cccc2cc(-c3cc4ccccc4[nH]3)/c(=N/C(=S)Nc3ccc(C)cc3)oc12`, the growth was 72% in the experiment on HCT-15 colon; 86.3% in the experiment on HT29 colon; -8.91% (active) with SNB-75 CNS; 74.9% with U251 CNS; 55.6% with PC-3 prostate; 73.8% with SK-MEL-5 melanoma. The growth with LOX IMVI melanoma was 71.2%; with SK-MEL-28 melanoma it was 78.4%; with SK-MEL-2 melanoma, 85%; in the experiment with EKVX NSCLC, 60.9%; with SN12C renal, 77.6%; with UO-31 renal it was 85.3%. Moreover, the growth with TK-10 renal was 94.3%; in the experiment on ACHN renal, 27.9%; in the experiment on CAKI-1 renal it was 19.2%; in the experiment with A498 renal, 63%; in the experiment on MOLT-4 leukemia, 101%.

`COc1cc(/C=C2\C(=O)N(Cc3ccc(Cl)cc3)c3ccccc32)cc(OC)c1OC`: the growth was -37.7% (active) in the experiment on HCT-15 colon; 8.97% (active) with HT29 colon; 12.5% in the experiment on SNB-75 CNS; 3.6% (active) in the experiment with U251 CNS; 38.6% in the experiment with PC-3 prostate; 41.6% with SK-MEL-5 melanoma. Also, the growth is 22.2% in the experiment on UACC-62 melanoma; -57.1% (active) in the experiment with LOX IMVI melanoma; -42.6% (active) in the experiment with SK-MEL-28 melanoma; 90.2% in the experiment on SK-MEL-2 melanoma; 88.8% with EKVX NSCLC; 24.9% in the experiment on SN12C renal. For the same compound, the growth in the experiment on UO-31 renal was 26.6%; in the experiment on TK-10 renal, 20.5%; in the experiment with ACHN renal, 40.6%; in the experiment with CAKI-1 renal it was 24.6%; in the experiment on A498 renal it was 26.2%; with CCRF-CEM leukemia, -3.04% (active). Moreover, the growth with MOLT-4 leukemia was 8.46% (active).

As to `O=C1NC(=S)NC(=O)C1=Cc1cn(Cc2ccccn2)c2ccccc12`, the growth in the experiment on HCT-15 colon is 42.9%; in the experiment on HT29 colon, 72.2%; in the experiment with SNB-75 CNS, 52.8%; in the experiment on U251 CNS it was 31.5%; in the experiment with PC-3 prostate, 47.5%; in the experiment with SK-MEL-5 melanoma, 73.6%. Besides, the growth in the experiment on UACC-62 melanoma was 70.5%; with LOX IMVI melanoma it was 27.1%; with SK-MEL-28 melanoma, 73.4%; in the experiment on SK-MEL-2 melanoma, 89.7%; in the experiment on EKVX NSCLC, 84.7%; in the experiment with SN12C renal, 66.6%. Moreover, the growth is 59.2% with UO-31 renal; 72.7% in the experiment on TK-10 renal; 82.2% in the experiment with ACHN renal; 7.91% (active) in the experiment on CAKI-1 renal; -86.4% (active) in the experiment with A498 renal; 31.3% with CCRF-CEM leukemia. The growth in the experiment with MOLT-4 leukemia is 66%.

In the case of `CN1C(=O)N(C)C2NC(N/N=C/c3ccccc3)=NC21` (configuration not stated), the growth with HCT-15 colon was 103%; in the experiment with HT29 colon it was 111%; with SNB-75 CNS it was 76.3%; with U251 CNS, 101%; in the experiment with SK-MEL-5 melanoma, 102%; with UACC-62 melanoma, 100%. Further, the growth with LOX IMVI melanoma is 96.5%; in the experiment with SK-MEL-28 melanoma, 102%; in the experiment with SK-MEL-2 melanoma it was 108%; in the experiment on EKVX NSCLC, 98.7%; in the experiment on UO-31 renal it was 92.7%; in the experiment on ACHN renal, 102%. The growth in the experiment with CAKI-1 renal was 88.8%; in the experiment with A498 renal it was 95.4%.

For `Cc1ccccc1-c1cc(Cc2ccc(F)cc2)c(=O)[nH]n1`, the growth was 110% with HCT-15 colon; 117% with HT29 colon; 101% in the experiment with SNB-75 CNS; 106% with U251 CNS; 116% with PC-3 prostate; 98.3% in the experiment with SK-MEL-5 melanoma. For the same compound, the growth was 99.6% with UACC-62 melanoma; 98.9% in the experiment with LOX IMVI melanoma; 118% in the experiment on SK-MEL-28 melanoma; 122% in the experiment with SK-MEL-2 melanoma; 81.8% with EKVX NSCLC; 148% in the experiment on SN12C renal. The growth with UO-31 renal was 70.5%; in the experiment on TK-10 renal, 122%; in the experiment on ACHN renal it was 105%; with CAKI-1 renal it was 54.4%; in the experiment on A498 renal, 117%; in the experiment with CCRF-CEM leukemia, -50.9% (active). Also, the growth with MOLT-4 leukemia is 58.1%.

With `C#CCNC(=O)[C@H](Cc1ccccc1)NC(=O)[C@]12CC[C@@H](C(=C)C)[C@@H]1[C@H]1CC[C@@H]3[C@@]4(C)Cc5c([nH]c6ccccc56)C(C)(C)[C@@H]4CC[C@@]3(C)[C@]1(C)CC2`, the growth in the experiment on HCT-15 colon was 101%; with HT29 colon it was 88.8%; in the experiment with SNB-75 CNS, 92.9%; in the experiment with U251 CNS, 91.8%; with PC-3 prostate, 77.8%; in the experiment on SK-MEL-5 melanoma, 102%. The growth with LOX IMVI melanoma was 97.4%; with SK-MEL-28 melanoma, 102%; in the experiment with SK-MEL-2 melanoma it was 95.5%; with SN12C renal, 93.6%; in the experiment with UO-31 renal, 90.3%; in the experiment with TK-10 renal, 90.4%. For the same compound, the growth was 94.8% in the experiment on ACHN renal, 86.8% in the experiment with CAKI-1 renal, 91.6% with CCRF-CEM leukemia and 93.7% in the experiment with MOLT-4 leukemia.

`COc1cc(C2NC(c3cc(OC)c(OC)c(OC)c3)C(C#N)(C#N)C2(C#N)C#N)cc(OC)c1OC` (configuration not stated): the growth was 97.9% in the experiment with HCT-15 colon; 105% in the experiment with HT29 colon; 80.7% in the experiment with SNB-75 CNS; 98.5% with SNB-19 CNS; 106% in the experiment with U251 CNS; 89.5% in the experiment with SK-MEL-5 melanoma. In addition, the growth in the experiment on LOX IMVI melanoma is 98.2%; with SK-MEL-28 melanoma, 96.5%; in the experiment with SK-MEL-2 melanoma, 101%; in the experiment on EKVX NSCLC, 97.6%; in the experiment with SN12C renal, 100%; in the experiment with UO-31 renal, 83.8%. Moreover, the growth with TK-10 renal was 103%; in the experiment on ACHN renal, 97.7%; with A498 renal, 107%; with CCRF-CEM leukemia, 136%; with MOLT-4 leukemia, 96.8%.

In the case of `CC(=O)OCC(=O)[C@@]1(O)CC[C@H]2[C@@H]3CC(=C(Br)Br)C4=CC(=O)CC[C@]4(C)[C@H]3C(=O)C[C@@]21C`, the growth with HCT-15 colon was 94.4%; with HT29 colon, 92.1%; in the experiment on SNB-75 CNS, 81.2%; in the experiment on U251 CNS it was 82.9%; in the experiment on PC-3 prostate, 76.1%; with SK-MEL-5 melanoma it was 95.2%. In addition, the growth was 82.5% in the experiment on UACC-62 melanoma; 97.3% in the experiment with LOX IMVI melanoma; 102% in the experiment with SK-MEL-28 melanoma; 78.7% in the experiment on SK-MEL-2 melanoma; 90.1% in the experiment with EKVX NSCLC; 93.6% in the experiment on SN12C renal. For the same compound, the growth with UO-31 renal was 68.3%; with TK-10 renal, 91.2%; in the experiment on ACHN renal, 94.1%; in the experiment on CAKI-1 renal it was 81.7%; in the experiment with A498 renal, 79.5%; with CCRF-CEM leukemia, 83.3%. The growth in the experiment with MOLT-4 leukemia is 93.1%.
